In all, about 310,000 compounds went through this assay and about 2,200 (0.71%) showed an effect of 50% or more. The effect is printed as a negative number. This excerpt belongs to a sample that is enriched for strong results.
The compounds below were run against human ether-à-go-go-related gene (hERG) potassium channel (human, UniProt Q12809) (assay: primary screen, population patch clamp on CHO cells stably expressing hERG; higher = less effect of the substance).
Procedure: Briefly, Chinese hamster ovary (CHO) cells stably expressing the hERG channel were dislodged from tissue culture flasks and dispensed into PPC plates. […] During the recording, background leak currents were estimated by a 100 ms step to -80 mV from an initial holding potential of -70 mV and subtracted from the subsequent current measurement. The campaign was conducted in two phases using slight differences in recording protocol. In the first phase, the initial voltage pulse used a 100 ms step to -30 mV from a holding potential of -70 mV, a 2 s conditioning step to +25 mV, and a 2 s test step to -30 mV. During the second phase of the screen, the potential during the conditioning step was raised to +45 mV. In both phases of the campaign, a secondary voltage pulse was applied using the same parameters as the second phase initial pulse. The initial and secondary pulses were applied in the absence of compound, and upon application of 1 μM and 10 μM test concentrations. Small molecule effects on hERG current density were quantified by […].

Sequence of human ether-à-go-go-related gene (hERG) potassium channel (Q12809 whole entry, looked up): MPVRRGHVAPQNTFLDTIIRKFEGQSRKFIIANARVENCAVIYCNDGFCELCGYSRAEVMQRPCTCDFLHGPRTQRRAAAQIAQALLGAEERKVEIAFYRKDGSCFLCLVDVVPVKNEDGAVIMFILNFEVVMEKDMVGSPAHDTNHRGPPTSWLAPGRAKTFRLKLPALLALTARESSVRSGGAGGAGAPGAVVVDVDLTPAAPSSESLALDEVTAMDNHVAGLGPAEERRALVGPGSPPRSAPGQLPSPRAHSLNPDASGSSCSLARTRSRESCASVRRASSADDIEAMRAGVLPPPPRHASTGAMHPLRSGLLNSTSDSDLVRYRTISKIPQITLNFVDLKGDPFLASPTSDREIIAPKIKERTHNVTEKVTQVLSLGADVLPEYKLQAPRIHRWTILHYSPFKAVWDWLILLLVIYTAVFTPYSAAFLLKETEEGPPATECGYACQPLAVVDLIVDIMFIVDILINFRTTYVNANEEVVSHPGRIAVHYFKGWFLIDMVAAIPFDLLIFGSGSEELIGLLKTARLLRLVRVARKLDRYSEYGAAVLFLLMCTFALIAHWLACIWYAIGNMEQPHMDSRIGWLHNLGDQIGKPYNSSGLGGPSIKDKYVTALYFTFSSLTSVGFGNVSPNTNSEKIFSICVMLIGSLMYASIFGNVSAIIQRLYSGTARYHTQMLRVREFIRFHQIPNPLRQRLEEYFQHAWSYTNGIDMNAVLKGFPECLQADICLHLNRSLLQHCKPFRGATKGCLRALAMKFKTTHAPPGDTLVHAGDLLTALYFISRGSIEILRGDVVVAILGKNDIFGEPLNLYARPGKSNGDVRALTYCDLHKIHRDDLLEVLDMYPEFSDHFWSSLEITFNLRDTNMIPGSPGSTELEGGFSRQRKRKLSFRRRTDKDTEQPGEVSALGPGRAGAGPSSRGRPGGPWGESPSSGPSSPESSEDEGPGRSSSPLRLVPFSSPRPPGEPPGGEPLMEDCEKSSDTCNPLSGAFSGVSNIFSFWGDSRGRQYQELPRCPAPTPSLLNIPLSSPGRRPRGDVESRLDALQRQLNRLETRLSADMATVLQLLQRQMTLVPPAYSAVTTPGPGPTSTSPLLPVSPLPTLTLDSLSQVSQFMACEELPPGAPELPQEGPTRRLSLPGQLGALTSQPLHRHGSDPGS

SMILES	hERG current change (%, negative = inhibition) at 1uM
CCCNC(=O)C1(CC2CC(c3ccccc3)=NO2)CCN(C(=O)CCCCCBr)CC1 (stereo not shown)	-5.35%
Cc1ccc(Cn2cccc(NC(=O)CCC3CCCC3)c2=O)cc1	1.91%
COc1cc(CCC(=O)N2CCN(c3ccccc3)CC2)cc(OC)c1OC	-0.0932%
COc1cc(C(CCN2CCOCC2)c2c(OC)cc(OC)c3c(C)cc(=O)oc23)cc(OC)c1OC (stereo not shown)	-70.3%
CCCOC(=O)C[N+](C)(C)CCOC1CC2CCC1(C)C2(C)C.[Br-] (stereo not shown)	11.2%
CCCCCC(=O)N1CCN(CCN=CC2=C(O)CC(c3ccco3)CC2=O)CC1 (stereo not shown)	-74.7%
Cn1c(C(=O)NC2CCCCC2)cc2c(=O)n3ccccc3nc21	13.4%
Cl.O=C1C2C3C=CC(C4CC34)C2C(=O)N1CCCCN1CCN(c2ccc(F)cc2)CC1 (stereo not shown)	-69.2%
COc1cc(C2C(C#N)=C(N)Oc3cc(C)oc(=O)c32)cc(OC)c1OC (stereo not shown)	20.5%
O=C(NCCc1ccccc1)c1ccc(Cl)nc1	18%
COc1cccc(OC)c1C(=O)Nc1ccnn1C	-75.9%
O=C1NC2(CCCCC2)C(=O)N1Cc1cc(=O)n2ccsc2n1	6.06%
CCN(CC)CCN(Cc1cc2cc(C)ccc2[nH]c1=O)C(=S)Nc1ccccc1	-23.4%
COC(=O)C1=NN(N=O)C2(CC(=O)N(c3cc(C)cc(C)c3)C2=O)C1 (stereo not shown)	9.48%
O=C(CN1CCN(Cc2ccc3c(c2)OCO3)CC1)Nc1ccc(N2CCOCC2)cc1	8.8%
Cc1ccc(C(=O)N/C(=C\c2ccc(F)cc2)C(=O)NCc2ccncc2)cc1	-81.2%
COc1ccc(N2CCN(CCC(N)=O)CC2)cc1	14.6%
CNC(=S)N1CCN(c2ccc([N+](=O)[O-])cc2)CC1	-40.5%
COc1ccc(CNC(=O)C2CC(c3cccc([N+](=O)[O-])c3)=NO2)cc1 (stereo not shown)	5.46%
CN1CCC(=O)N([C@H](CSc2ccc(Br)cc2)c2ccccc2)CC1	-89.8%
Cc1ccc(CN2CCN(Cc3ccncc3)CC2CCO)o1 (stereo not shown)	-1.98%
COc1cc(C(=O)N2CCN(C/C=C/c3ccccc3)CC2)cc(OC)c1OC	-2.2%
CCOc1ccccc1C(=O)NCC(=O)NC(C)c1ccc(-n2ccnc2)cc1 (stereo not shown)	-58.3%
COCc1ccc(C(=O)N(C)CC2CCCN(CCc3ccccc3F)C2)o1 (stereo not shown)	-11.7%
CN(C)CCCNC(=O)/C(=C\c1ccc(-c2ccc(Br)cc2)o1)NC(=O)c1ccccc1	-82%
CCCc1c(C)[nH]c2nc3ccccc3n2c1=O	11.4%
COCCCNC(=O)c1cc2c(=O)n3cccc(C)c3nc2n(C(C)C)c1=N	-46.1%
O=C(CN1CCN(C(C(=O)Nc2ccc(Cl)cc2C(F)(F)F)c2ccccc2)CC1)NC1CC1 (stereo not shown)	-50.1%

SMILES	hERG current change (%, negative = inhibition) at 1uM
CCOc1cc2[nH]c(=S)n(Cc3ccc(C)o3)c(=O)c2cc1OCC	-3.56%
O=C(Cc1ccccc1)NC1CCN(C(=O)NCc2ccccc2)CC1	-8.61%
CN(C)S(=O)(=O)c1ccc(C(=O)OCCCN=C2NS(=O)(=O)c3ccccc32)cc1	-5.83%
CCn1c(SCC(=O)NCCc2ccccc2)nnc1C(C)C	12%
Brc1ccc(NC(c2ccccc2)c2ccncc2)cc1.Cl (stereo not shown)	17.3%
Fc1ccc(NC(=S)N2CCN(C/C=C/c3ccccc3)CC2)c(F)c1	13%
Cc1sc2nc(CN3CCCC3)nc(N3CCN(S(=O)(=O)c4ccccc4)CC3)c2c1C	-19.4%
Cc1cc(C)cc(NC(=O)CCN2CCOCC2)c1	7.44%
O=C(CSc1ccc2nnc(-c3ccncc3)n2n1)Nc1ccc2c(c1)OCO2	13.8%
O=C(CCC1CCCCC1)NCCN1C2=NC[C@H](Cc3ccc(O)cc3)N2C[C@H]1Cc1ccc(O)cc1	12.5%
Cc1ccc(S(=O)(=O)N2CCOCC2)cc1C(=O)N1CCC(Cc2ccccc2)CC1	11.2%
COC(=O)C1=COC(OC2OC(CO)C(O)C(O)C2O)C2C1C=CC2(O)CO (stereo not shown)	5.93%
O=C(Nc1cccc(Oc2ccc3c(c2)C(=O)NC3=O)c1)c1cccs1	-2.79%
Cc1cc(OCC(=O)NCCCn2ccnc2)c2c(C)cc(=O)oc2c1	14.7%
O=C(/C(=N\O)n1cncn1)c1ccc(Cl)cc1Cl	15.2%
COCCNC(=S)N1CCN(c2ccc(Cl)cc2)CC1	1.27%
CS(=O)(=O)NNC(=O)CN1C(=O)C2C3C=CC(C3)C2C1=O (stereo not shown)	22.9%
CCc1ccc(CN(C)C(=O)C2CCC(=O)N(CCc3ccc(OC)cc3)C2)nc1 (stereo not shown)	-57.9%
O=[N+]([O-])c1ccccc1S(=O)(=O)N(CC(O)CN1CCCCC1)c1ccccc1 (stereo not shown)	2.79%
C/C(=N/NC(=O)CN1CCN(S(=O)(=O)c2ccc(Br)cc2)CC1)c1ccncc1	-44.3%
COc1ccc(C(=O)OCc2nnc(-c3ccccc3)o2)cc1S(=O)(=O)N1CCOCC1	4.07%
Cc1ccc2nc3c(cc(C(N)=S)c(=N)n3CCCOC(C)C)c(=O)n2c1	-65.1%
CCOC(=O)c1c(CN2CCN(C)CC2)n(C)c2cc(Br)c(OC)cc12	-12.4%
Cc1c(C(=O)N2CCN(c3ccc(F)cc3)CC2)sc2nc(-c3ccccc3)cn12	-2.42%
Cc1ccc(CN2CCCC(C(=O)c3ccc4c(c3)OCO4)C2)cc1C (stereo not shown)	-27.1%
O=C(CCCc1ccccc1)Nc1ccnn1C1CCN(Cc2ccccc2)CC1	-18.8%
CCOc1ccccc1CN1CCC(n2nccc2NC(=O)CCCc2ccccc2)CC1	-29.2%
